Potency data for 21 compounds are collected here from PubChem BioAssay (Tox21).

Inconclusive results are not listed. The source made the active and inactive calls. Unless noted, the call rests on the fitted dose curve; in most records, active means well fitted curve in the direction sought with a large enough effect in the repeat runs; inconclusive means weak or mixed curves; inactive means no such curve, though single readings can be large; an effect the other way counts as inactive or inconclusive. Positions of bridges follow the written chain, without caps; N, C: chain ends. Non-standard residues stand in square brackets, D forms with d. Residues, ends and D or L forms follow the SMILES beside them. *: point of attachment. pGlu = O=C1CC[C@@H](C(=O)O)N1; X2 = CC[C@H](C)CCCCC(=O)*; Dab = NCC[C@H](N)C(=O)O

Assay [1] in a line: qHTS assay to identify small molecule antagonists of the thyroid receptor (TR) signaling pathway - cell viability counter screen (AID 743064). Further: nearly all actives have a fitted effect of over 50% in size. Further: potency means the concentration at half of the fitted maximal effect. The method in brief: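 GH3.TRE-Luc rat pituitary cells dosed after 4 hr plating, co-stimulated with T3 at 1 nM final, incubated 23.5 h at 37 C. Viability measured in the same wells by CellTiter-Fluor fluorescence after 30 min further at 37 C.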
(In general: In qHTS, concentration-response curves come from the screen itself.)

A short description of assay [2]: qHTS assay to identify small molecule antagonists of the estrogen receptor alpha (ER-alpha) signaling pathway - cell viability counter screen (AID 743074; calls by dose curve;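 further: HEK293 cells carrying ER-alpha-UAS-bla reporter stimulated with 17beta-estradiol; nearly all actives have a fitted effect of over 45% in size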).
Assay [3] addresses Estrogen receptor (Homo sapiens) (UniProt P03372). Nature of the assay: qHTS assay to identify small molecule agonists of the estrogen receptor alpha (ER-alpha) signaling pathway (AID 743075; calls by dose curve; further: potency means the concentration at half of the fitted maximal effect).
Assay [4] shares this target. Nature of the assay: qHTS assay to identify small molecule agonists of the estrogen receptor alpha (ER-alpha) signaling pathway using the BG1 cell line (AID 743079). Further: nearly all actives have a fitted effect of over 20% in size. Further: potency means the concentration at half of the fitted maximal effect. The conditions noted are these: BG1Luc4E2 cells, ERE-luciferase agonist, 22 h; activation: at 70.3 µM (top of the series).
The nature of assay [5]: qHTS assay to identify small molecule antagonists of the estrogen receptor alpha (ER-alpha) signaling pathway using the BG1 cell line (AID 743080; calls by dose curve;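 further: BG1 cells stimulated with 17beta-estradiol alongside compound; nearly all actives have a fitted effect of over 25% in size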; further: potency means the concentration at half of the fitted maximal effect). A digest of the protocol: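 Endogenous full-length ER-alpha in BG1-Luc-4E2 cells drives a stably integrated 4×ERE luciferase gene; compounds were tested against 17beta-estradiol over 21.5 h, with luminescence and multiplexed viability fluorescence recorded.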

The nature of assay [6]: qHTS assay to identify small molecule antagonists of the estrogen receptor alpha (ER-alpha) signaling pathway using the BG1 cell line - cell viability counter screen (AID 743081).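 Further: compound given together with 17beta-estradiol as the ER stimulus; nearly all actives have a fitted effect of over 45% in size.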
For assay [7], the target named is Aromatase (Homo sapiens) (UniProt P11511). Briefly: qHTS assay to identify aromatase inhibitors (AID 743083). Further: nearly all actives have a fitted effect of over 55% in size.
Assay [8] is described as follows: qHTS assay to identify small molecule antagonists of the thyroid receptor (TR) signaling pathway (AID 743065). Further: nearly all actives have a fitted effect of over 55% in size. The method in brief:
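Antagonism measured as loss of luciferase signal in GH3 cells stably carrying a TRE-luciferase reporter, co-treated with compound and T3 (1 nM final) for 23.5 h at 37 C. Viability was read in the same well by CellTiter-Fluor.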

For assay [9], the system named is thyroid hormone receptor (rat, GH3 cells). Briefly: qHTS assay to identify small molecule agonists of the thyroid receptor (TR) signaling pathway (AID 743066; calls by dose curve).
For assay [10], the target named is Estrogen receptor (Homo sapiens) (UniProt P03372). Nature of the assay: qHTS assay to identify small molecule antagonists of the estrogen receptor alpha (ER-alpha) signaling pathway (AID 743069; active means well fitted curve in the direction sought with a large enough effect in the signal ratio in the repeat runs, not every such curve was filed as active; the % refers to the signal ratio). A digest of the protocol:
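Compound effects are measured against 17beta-estradiol stimulation in HEK293 cells with a UAS-controlled beta-lactamase reporter for ER-alpha. Exposure lasts 18 hr at 37C; LiveBLAzer B/G FRET substrate follows for 2 hr at room temperature.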

Sequence of Aromatase (Homo sapiens) (P11511 whole entry, looked up): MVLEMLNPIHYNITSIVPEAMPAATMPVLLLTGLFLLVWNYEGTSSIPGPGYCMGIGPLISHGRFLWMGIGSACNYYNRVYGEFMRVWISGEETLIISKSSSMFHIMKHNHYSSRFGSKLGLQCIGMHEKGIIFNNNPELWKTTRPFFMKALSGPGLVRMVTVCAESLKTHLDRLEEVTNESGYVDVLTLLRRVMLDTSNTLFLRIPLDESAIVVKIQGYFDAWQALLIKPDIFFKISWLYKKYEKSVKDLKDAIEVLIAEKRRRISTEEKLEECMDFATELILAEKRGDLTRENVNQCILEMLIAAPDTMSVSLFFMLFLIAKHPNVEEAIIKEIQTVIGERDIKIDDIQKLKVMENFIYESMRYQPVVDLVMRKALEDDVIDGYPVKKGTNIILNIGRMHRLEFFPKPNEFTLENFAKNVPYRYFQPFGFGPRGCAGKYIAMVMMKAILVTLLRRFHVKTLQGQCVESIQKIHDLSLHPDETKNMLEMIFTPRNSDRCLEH
Sequence of Estrogen receptor (Homo sapiens) (P03372 whole entry, looked up): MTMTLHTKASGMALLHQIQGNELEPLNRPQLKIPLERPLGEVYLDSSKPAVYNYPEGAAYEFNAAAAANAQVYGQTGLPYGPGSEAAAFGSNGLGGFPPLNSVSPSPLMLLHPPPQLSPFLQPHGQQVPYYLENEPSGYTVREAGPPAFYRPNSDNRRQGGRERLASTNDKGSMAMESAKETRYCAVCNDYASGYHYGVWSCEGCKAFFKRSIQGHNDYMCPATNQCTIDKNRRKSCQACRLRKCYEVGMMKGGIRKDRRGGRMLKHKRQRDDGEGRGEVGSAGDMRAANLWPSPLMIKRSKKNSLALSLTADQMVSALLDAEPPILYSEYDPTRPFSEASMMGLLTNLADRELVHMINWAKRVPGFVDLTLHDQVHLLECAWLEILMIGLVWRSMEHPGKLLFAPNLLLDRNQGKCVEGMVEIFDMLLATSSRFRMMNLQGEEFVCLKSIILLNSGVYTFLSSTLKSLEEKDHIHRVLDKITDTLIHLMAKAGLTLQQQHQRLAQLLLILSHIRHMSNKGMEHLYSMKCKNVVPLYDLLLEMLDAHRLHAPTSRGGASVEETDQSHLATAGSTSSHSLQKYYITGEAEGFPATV

For the compound `CC1C(=O)CC2C3(C)CCC2(C(C)C(=O)O)C(=O)C13` (configuration not stated), the Potency entry in [1], in assay [2], in assay [3], in assay [4], in assay [5] and in assay [6] was “inactive” each time. The Potency result in assay [7] was “inactive”.

Take `COC(=O)[C@H]1[C@H]2C[C@@H]3c4[nH]c5cc(OC)ccc5c4CCN3C[C@H]2C[C@H](OC)[C@@H]1OC`: the Potency result in assay [8], in assay [9], in [10], in [2], in assay [3] and in [4] was “inactive” each time. In addition, the Potency result in [5], in [6] and in assay [7] was “inactive” in each case.

For the compound `OCCO[C@@H]1[C@@H](O)[C@H](O)[C@@H](CO)O[C@@H]1O`, the Potency result in [1], in assay [2], in assay [3], in assay [4], in [6] and in assay [7] was “inactive” throughout.

Take `CC[C@H](C)CCCCC(=O)N[C@@H](CCN)C(=O)N[C@H](C(=O)N[C@@H](CCN)C(=O)N[C@H]1CCNC(=O)[C@@H]([C@H](C)O)NC(=O)[C@H](CCN)NC(=O)[C@H](CCN)NC(=O)[C@H](CC(C)C)NC(=O)[C@@H](CC(C)C)NC(=O)[C@H](CCN)NC1=O)[C@@H](C)O` (X2-[Dab]T[Dab][Dab][Dab][dL]L[Dab][Dab][dT]; lactam 4-C): the Potency entry in assay [8], in assay [9], in [10], in [2], in [3] and in [4] was “inactive” in each case. Further, the Potency entry in assay [5], in assay [6] and in assay [7] was “inactive” in each case.

For `CCCCC(O)c1ccccc1` (configuration not stated), the Potency result in [8], in assay [9], in assay [10], in [2], in assay [3] and in assay [5] was “inactive” each time. Further, the Potency result in assay [6] and in assay [7] was “inactive” each time. Moreover, in assay [4], the Potency is 21.1 µM (active).

For `CCC(=O)c1ccc2c(c1)N(CCCN1CCN(CCO)CC1)c1ccccc1S2`, the Potency in assay [1] is 10.6 µM (active). Further, the Potency entry in assay [2], in assay [3], in assay [4] and in assay [5] was “inactive” each time.

Take `Cn1c(=O)c2c(ncn2CCOC(=O)C(C)(C)Oc2ccc(Cl)cc2)n(C)c1=O`: the Potency entry in assay [8], in assay [9], in assay [10], in [2], in assay [3] and in [4] was “inactive” throughout. Further, the Potency entry in assay [6] and in assay [7] was “inactive” each time. Besides, the Potency in assay [5] was 29.8 µM (active).

With `CC[C@H](C)[C@H](NC(=O)[C@H](Cc1ccccc1)NC(=O)[C@H](C)NC(=O)[C@H](CC(=O)O)NC(=O)[C@H](CCCCN)NC(=O)[C@H](CO)NC(=O)[C@@H]1CCCN1C(=O)[C@@H]1CCC(=O)N1)C(=O)NCC(=O)N[C@@H](CC(C)C)C(=O)N[C@@H](CCSC)C(N)=O` ([pGlu]PSKDAFIGLM-NH2), the Potency result in assay [1], in assay [2], in assay [6] and in assay [7] was “inactive” throughout.

`CN(C)CCC=C1c2ccccc2C(C)(C)c2ccccc21`: in assay [1], the Potency is 13.3 µM (active). Also, the Potency entry in assay [10], in [4], in assay [5] and in assay [6] was “inactive” in each case.

For the compound `O=C(Cn1c(=O)sc2ccc(Cl)cc21)N1CCN(CCO)CC1`, the Potency result in assay [1], in [2], in assay [6] and in [7] was “inactive” each time.

As for `CCCCCCCCCCCCCCCCCC[N+](C)(C)CCC[Si](OC)(OC)OC`, the Potency entry in assay [8], in assay [9], in assay [10], in assay [2], in assay [5] and in assay [6] was “inactive” each time. Besides, the Potency result in [7] was “inactive”. Besides, the Potency in [3] is 23.9 µM [activator] (active); in assay [4], 5.96 µM (active).

With `CN(C(=O)CO)c1c(I)c(C(=O)NCC(O)CO)c(I)c(C(=O)NCC(O)CO)c1I` (configuration not stated), the Potency entry in [8], in assay [9], in assay [10], in [2], in assay [3] and in [4] was “inactive” throughout. In addition, the Potency entry in [5], in [6] and in assay [7] was “inactive” throughout.

As to `CC1=C[C@H](O)CC(C)(C)[C@H]1/C=C/C(C)=C/C=C/C(C)=C/C=C/C=C(C)/C=C/C=C(C)/C=C/C1=C(C)C[C@@H](O)CC1(C)C`, the Potency in [1] was 23.7 µM (active). The Potency entry in assay [2] and in assay [7] was “inactive” throughout.

Regarding `CC1=C(/C=C/C(C)=C/C=C/C(C)=C/C=C/C=C(C)/C=C/C=C(C)/C=C/C2=C(C)C[C@@H](O)CC2(C)C)C(C)(C)C[C@H](O)C1`, the Potency in [1] was 29.8 µM (active). In addition, the Potency entry in assay [2] and in [6] was “inactive” throughout.

Take `CN[C@@H]1[C@H](O[C@H]2[C@H](O[C@H]3[C@H](O)[C@@H](O)[C@H](N=C(N)N)[C@@H](O)[C@@H]3N=C(N)N)O[C@@H](C)[C@]2(O)CO)O[C@@H](CO)[C@H](O)[C@H]1O`: the Potency result in assay [1], in assay [2], in assay [6] and in assay [7] was “inactive” each time.

As for `C[C@H](CCCC(C)(C)O)[C@H]1CC[C@H]2[C@@H]3CC=C4C[C@@H](O)CC[C@]4(C)[C@H]3CC[C@]12C`, the Potency entry in [1], in assay [2], in assay [6] and in assay [7] was “inactive” in each case.

On to `O=[N+]([O-])O[C@@H]1CO[C@H]2[C@@H]1OC[C@@H]2O`, for which the Potency entry in assay [8], in assay [9], in assay [10], in assay [2], in assay [3] and in assay [4] was “inactive” throughout. The Potency entry in [5] and in assay [6] was “inactive” throughout.

For `Nc1ncnc2c1ncn2CCOCP(=O)(O)O`, the Potency result in [8], in [9], in assay [10], in [2], in [3] and in assay [4] was “inactive” in each case. Moreover, the Potency entry in assay [5] and in assay [6] was “inactive” each time.

For the compound `Nc1nc2c(c(=O)[nH]1)N(C=O)C(CNc1ccc(C(=O)N[C@@H](CCC(=O)O)C(=O)O)cc1)CN2` (some centres not stated), the Potency result in assay [1], in assay [2], in [6] and in assay [7] was “inactive” each time.

For `CC(C)CN(C[C@@H](OP(=O)(O)O)[C@H](Cc1ccccc1)NC(=O)O[C@H]1CCOC1)S(=O)(=O)c1ccc(N)cc1`, the Potency result in [8], in assay [9], in [10], in [2], in assay [3] and in assay [4] was “inactive” in each case. The Potency entry in assay [5], in assay [6] and in assay [7] was “inactive” in each case.

For `CS(=O)(=O)OCC(O)C(O)COS(C)(=O)=O` (configuration not stated), the Potency result in assay [8], in assay [9], in assay [10], in [2], in [3] and in assay [4] was “inactive” each time. Also, the Potency entry in assay [5], in assay [6] and in assay [7] was “inactive” each time.
